One may read the viability as a read-out of living cells in per cent, often relative to untreated cells.

Molecules are shown by their SMILES. Records with an inconclusive call do not appear. Active and inactive are the calls of the source.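 How the source made its calls: active means cell viability at or below a set limit in both duplicate runs, the limit being the all-compound median minus 4 SD (cut at about 23% in these data, passing the limit was not always enough); inconclusive means no clear call, values can overlap the other calls; inactive means the rest.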

The results in this text go back to PubChem BioAssay.

The test in a line: viability of HCT116 without oncogenic beta-catenin – human colon tumor cells, pilot screen (AID 823).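 Further: 0% = wells killed by 20 µM Hyamine and 100% = untreated DMSO cell wells.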 The note with it: HCT116 beta-catenin knockout viability, CellTiter-Glo, 60 h; at 10 µM; hits give low values.
For the molecule `COc1ccc(N2C(=O)CC(c3ccc(OC(C)C)cc3)C2=O)cc1` (stereo not drawn), the viability was 97.9% (inactive).
Consider `COC(=O)CN1C(=O)C(O)(CC(=O)c2cccc(Br)c2)c2ccccc21` (stereo not drawn), for which the viability is 90.9% (inactive).
With `O=C1C(=O)N(CCCn2ccnc2)C(c2cccnc2)/C1=C(/O)c1ccc(Cl)cc1` (stereo not drawn), the viability was 97.2% (inactive).
Take `CCc1ccccc1S(=O)(=O)Cc1ccc(C(=O)N2CCN(c3ccccn3)CC2)o1`: the viability is 84.1% (inactive).
As for `O=C(NC1CCCc2ccccc21)c1cccnc1` (stereo not drawn), the figure is 91.4% (inactive); as for `Brc1ccc(-c2noc(CCc3ccccc3)n2)o1`, 102% (inactive); as for `COc1cc2c(cc1OC)CN(Cc1cccs1)CC2`, 86.4% (inactive).
Regarding `Cc1ccc(C)c(NC(=O)CS(=O)(=O)c2cn(C)c3ccccc23)c1`, the viability is 103% (inactive).
In the case of `CCOc1ccc(S(=O)(=O)Nc2ccccc2C(=O)NCC2CCCO2)cc1` (stereo not drawn), the viability was 94.1% (inactive).
For `CN1CCN(CCCNC(=O)c2ccc(CS(=O)(=O)c3ccc(Br)cc3)o2)CC1`, the viability is 95.3% (inactive).
For the molecule `O=C(COC(=O)C1CC(=O)N(C2CCCCC2)C1)c1ccc(F)cc1` (stereo not drawn), the viability was 108% (inactive).
With `C=CCN1C(=O)c2oc3ccccc3c(=O)c2C1c1ccc(O)c(OC)c1` (stereo not drawn), the viability is 101% (inactive).
As to `Cc1ccc(Oc2ccccc2)c(NC=O)c1`, the viability is 96.2% (inactive).
As for `Cc1c(C)n(C(=O)CSc2nncn2C)c2ccccc12`, the figure is 93.2% (inactive).
Take `Cc1ccc(C)c(Cn2c(CN(C)Cc3ccccc3)nc3c2c(=O)n(C)c(=O)n3C)c1`: the viability is 71.7% (inactive).
In the case of `Cc1noc(NS(=O)(=O)c2ccc(NC(=O)CSc3ncccn3)cc2)c1C`, the viability was 109% (inactive).
With `C=CCOC(=O)C1=C(C)N(C)C(=O)NC1c1cc2c(cc1Br)OCO2` (stereo not drawn), the viability is 88.1% (inactive).
With `CCOc1ccccc1Oc1c(C)oc2cc(OC(=O)N3CCOCC3)ccc2c1=O`, the viability was 103% (inactive).
Take `COC(=O)CSc1nc(C)cc(Oc2ccccc2)n1`: the viability is 104% (inactive).
In the case of `Cc1noc(C)c1S(=O)(=O)N(CC(=O)N1CCc2ccccc21)c1ccc(C(C)C)cc1` it was 86.7% (inactive).
On to `CSc1ccc(Cl)c(C(=O)NCc2ccco2)c1`, for which the viability was 85.8% (inactive).
Regarding `CSc1nnc(Cn2c(=O)sc3ccccc32)n1-c1ccccc1C`, the viability was 97.2% (inactive).
On to `CCCC(=O)C1=C(O)C(C(=O)OC)C(C)(C)CC1=Nc1ccccc1` (stereo not drawn), for which the viability was 91.2% (inactive).
